Molecules are shown by their SMILES. Hit rate of the full screen: of about 190,000 compounds, about 1,300 (0.68%) were called active. Cut-off read from the data, not from the text of the source: active = inhibition above about 50%; inactive = the rest. Many of the other results were omitted from the sample, so actives are more common in it than they were.

The target of this assay is Mannose-6-phosphate isomerase (Homo sapiens) (UniProt P34949). Description: MPI inhibition at elevated mannose 6-phosphate – biochemical, fluorescence intensity, high mannose 6-phosphate, primary screen (AID 1220). The note with it: recombinant PMI enzyme, coupled fluorescence intensity; at 20 µM; active compounds read high.
Mannose-6-phosphate isomerase (Homo sapiens), sequence (P34949 whole entry, looked up): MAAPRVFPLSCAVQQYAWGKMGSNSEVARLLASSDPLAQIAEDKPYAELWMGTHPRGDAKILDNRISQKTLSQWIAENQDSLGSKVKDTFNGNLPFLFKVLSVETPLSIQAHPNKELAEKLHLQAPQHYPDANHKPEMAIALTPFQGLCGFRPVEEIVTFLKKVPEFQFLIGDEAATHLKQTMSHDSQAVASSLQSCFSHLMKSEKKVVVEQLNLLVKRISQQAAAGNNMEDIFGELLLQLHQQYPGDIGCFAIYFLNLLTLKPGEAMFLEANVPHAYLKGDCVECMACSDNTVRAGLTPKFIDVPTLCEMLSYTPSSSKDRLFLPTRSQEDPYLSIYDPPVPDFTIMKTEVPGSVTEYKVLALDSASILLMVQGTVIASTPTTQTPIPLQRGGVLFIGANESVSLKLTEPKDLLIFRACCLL
A word on the inhibition: it is the relative decrease from the control value, in per cent. As to `COc1ccccc1NC(=O)Nc1ccc2[nH]c(=O)[nH]c2c1`, the inhibition is 6.1% (inactive).
As to `O=C(CNc1ccc(Br)cc1)NNC1=NCCC1`, the inhibition is -3.4% (inactive).
The figure for `Oc1c(Cl)cc(Cl)cc1/C=N/Nc1ncc(Br)cn1` is -22.9% (inactive).
For `CC(C)c1cccc(C(C)C)c1NC(=O)COC(=O)c1ccc(OCC(=O)Nc2cccc(C(F)(F)F)c2)cc1`, the inhibition is 10.7% (inactive).
For `Cc1nnc(SCC(=O)NC2CCCCC2)n(N)c1=O`, the inhibition is -2.5% (inactive).
For `COc1cccc(C(=O)Nc2ccc3c(c2)C(=O)N(CCC(=O)O)C3=O)c1`, the inhibition was 3.7% (inactive).
In the case of `c1cncc(-c2nnc(-c3cccnc3)nn2)c1`, the inhibition was 62.4% (active).
The figure for `COc1cc(/C=C(\C#N)c2nc3ccc(C)cc3[nH]2)cc([N+](=O)[O-])c1O` is 64.5% (active); for `CCC(=O)Nc1cc(C(C)C)c(O)cc1C` it is -2.4% (inactive).
With `CCCCNC(=O)c1onc(CSc2cc(C)cc(C)c2)c1C(=O)O`, the inhibition is -4% (inactive).
The same measure for `CN(C)S(=O)(=O)c1cccc(NC(=O)c2ccc(N3CCOCC3)c([N+](=O)[O-])c2)c1`: 8.9% (inactive); for `COCCOc1ccc(C(F)(F)F)cc1N`: 8.3% (inactive); for `C=CCn1c(NC(=O)c2ccc(Br)o2)c(S(=O)(=O)c2ccccc2)c2nc3ccccc3nc21`: 50.8% (active).
With `O=C1/C(=C\c2ccco2)CCC/C1=C\c1ccco1`, the inhibition was -57.2% (inactive).
In the case of `O=C(N/N=C/c1cc([N+](=O)[O-])ccc1O)c1ccc2c(c1)OCCO2`, the inhibition was -16.7% (inactive).
On to `CC(=O)N1C(=O)C2(C(C#N)=C(N)Oc3c2c(C)nn3-c2ccccc2)c2ccccc21` (configuration not stated), for which the inhibition is 62.8% (active).
Regarding `CCOc1ccc(Br)cc1S(=O)(=O)Nc1ccccc1N1CCOCC1`, the inhibition was -0.7% (inactive).
The same measure for `CCOc1ccc(S(=O)(=O)Nc2ccc(O)c(Sc3ncn[nH]3)c2)cc1`: 2.5% (inactive); for `O=C(/C=C/c1ccc(Cl)cc1Cl)N1CCc2ccccc21`: -2.2% (inactive).
Turning to `CC(=O)CC(=O)Nc1ccc(C(N)=O)cc1`, the inhibition was 6.1% (inactive).
The figure for `CS(=O)(=O)N(Cc1ccccc1)c1ccc(C(=O)N2CCOCC2)cc1` is 11.2% (inactive).
For the compound `Cc1cccc(N=Cc2cc(Br)cc(Cl)c2O)c1`, the inhibition was 57.8% (active).
For the compound `O=C(Cc1c[nH]c2ccccc12)NCc1ccccc1F`, the inhibition was 7.1% (inactive).
The figure for `CCCC(=O)NC(c1ccco1)c1cc([N+](=O)[O-])c2cccnc2c1O` (configuration not stated) is 7.9% (inactive); for `COc1ccc(N2CSC3=C(C#N)C(c4cc(OC)ccc4OC)CC(=O)N3C2)c(OC)c1` (configuration not stated) it is 55.5% (active).
Take `Cc1ccc(OCC(=O)c2ccc(Cl)s2)c([N+](=O)[O-])n1`: the inhibition is 55.6% (active).
`O=C(NO)c1cc(OCC(F)(F)F)ccc1OCC(F)(F)F`: the inhibition is -2.8% (inactive).
In the case of `S=C(Nc1cccc2ccccc12)N1CCN(c2ncccn2)CC1`, the inhibition is 33.6% (inactive).
The same measure for `NC(=O)c1cccc(N=Cc2cc(Cl)cc(Cl)c2O)c1`: 55.3% (active); for `O=C(c1ccc(Cl)nc1)N1CCc2ccccc2C1`: 5.7% (inactive).
With `COc1ccc2c(c1)CC/C(=C\c1ccc(OC)c(Cn3cccn3)c1)C2=O`, the inhibition was 21.7% (inactive).
Take `CN(C)S(=O)(=O)c1cc(NC(=O)Cn2ccsc2=N)ccc1Cl`: the inhibition was -0.6% (inactive).
The same measure for `Cc1cccc(-n2nc3c(c2NC(=O)c2ccc(Br)o2)CSC3)c1`: -0.5% (inactive).
With `COC(=O)CN1C(=O)C2(C(C#N)=C(N)Oc3n[nH]c(-c4cccs4)c32)c2ccccc21` (configuration not stated), the inhibition was 7.3% (inactive).
For `O=S(=O)(c1ccc(Cl)cc1)N1CCN(Cc2ccc(O)c3ncccc23)CC1`, the inhibition was 45.3% (inactive).
As to `COc1ccccc1NC(=O)c1ccccc1S(=O)(=O)c1ccccc1[N+](=O)[O-]`, the inhibition is 12.3% (inactive).
In the case of `CCOC(=O)c1cc2c(C)n(-c3ccc(N(C)C)cc3)c(C)c2cc(C(=O)OCC)c1=O`, the inhibition was 37.3% (inactive).
Turning to `CCC(Sc1ncccc1C(=O)O)C(=O)N1CCCC1` (configuration not stated), the inhibition was -5.9% (inactive).
The figure for `O=C(O)C1CC=CCC1C(=O)Nc1cccc(C(=O)N2CCCCC2)c1` (configuration not stated) is -20.1% (inactive).
As for `Oc1ccc(-c2csc(-c3c[nH]c4ccccc34)n2)c(O)c1`, the inhibition was -4.2% (inactive).
The same measure for `CCOC(=O)Cn1cc(C(=O)c2cccs2)c2ccccc21`: 5.6% (inactive); for `O=C(NCc1ccccc1)C1=C[C@H](c2ccc(C(F)(F)F)cc2)C[C@H](OCc2ccc(CO)cc2)O1`: 46.8% (inactive); for `Cc1cc(NC(c2cccnc2)c2ccc3cccnc3c2O)no1` (configuration not stated): 40.3% (inactive).
Take `CC(=O)N1C(=O)/C(=C2\SC(=S)N(NC(=O)c3ccc(O)cc3)C2=O)c2ccccc21`: the inhibition was 56.1% (active).
On to `O=C(COC(=O)Cc1ccccc1[N+](=O)[O-])NCC1CCCCC1`, for which the inhibition is -5.7% (inactive).
On to `O=C(Oc1cccc2c(OC(=O)N3CCOCC3)cccc12)N1CCOCC1`, for which the inhibition was 2.4% (inactive).
On to `Oc1ccc(N2CCN(Cc3ccc(OCCCN4CCCCC4)cc3)CC2)cc1`, for which the inhibition was 58.4% (active).
`COc1cccc(NC(=O)c2ccncc2)c1`: the inhibition is 6% (inactive).
For the compound `COc1ccc(C(=O)NCc2ccc(Cl)c(Cl)c2)cc1OC`, the inhibition was -0.1% (inactive).
With `CCn1ncc(NC(=S)NCCc2ccccc2)c1C(N)=O`, the inhibition was 5.4% (inactive).
`COc1ccc(-c2nn3c(-c4ccc(F)cc4)nnc3s2)cc1`: the inhibition was -6.8% (inactive).
Take `CCCCN=C1C([N+](=O)[O-])=CC=C2C1=NC1(CCCCC1)N2O`: the inhibition was 53% (active).
Turning to `O=C(COC(=O)COc1cccc(Br)c1)Nc1c(Cl)cccc1Cl`, the inhibition was 4.6% (inactive).
Consider `CCn1c2ccccc2c2nc3ccccc3nc21`, for which the inhibition is 8.1% (inactive).
As to `Cc1ccc(N=Cc2c(O)ccc3ccccc23)cc1F`, the inhibition was 51.7% (active).
The figure for `O=c1[nH]c2ccccc2c2ccccc12` is 3.6% (inactive); for `C/C(CC(=O)Nc1cccc(Cl)c1Cl)=N\NC(=O)c1ccccc1Br` it is 50.8% (active).
The same measure for `COC(=O)c1cc(S(=O)(=O)n2nc(C)c(Br)c2C)c(Cl)cc1Cl`: -5% (inactive); for `Fc1ccc(C2CCCCN2Cc2nc(CC3CC3)no2)cc1` (configuration not stated): 1.9% (inactive); for `CCCCCn1c(CN2CC(C)OC(C)C2)nc2c1c(=O)n(C)c(=O)n2C` (configuration not stated): 8.9% (inactive).
With `CC1(C(=O)NC2CCCCCCC2)CCC(=O)N1CCN1CCOCC1` (configuration not stated), the inhibition was -8.6% (inactive).
`Oc1ccc(CN2CCCCC2)c2cccnc12`: the inhibition was 50.5% (active).
Turning to `CN(C(=O)COc1ccccc1)c1nnc(-c2cccnc2)s1`, the inhibition was -0.3% (inactive).
For `CC(C)C(c1nnnn1C1CCCCC1)N1CCCc2ccccc21` (configuration not stated), the inhibition was 8.3% (inactive).
Take `COc1ccc(NC(=S)NCC2CCN(c3ccc(OC)cc3)C2)cc1` (configuration not stated): the inhibition was 55.3% (active).
In the case of `CN1C(=O)NC(NC(=O)c2ccncc2)(C(F)(F)F)C1=O` (configuration not stated), the inhibition was 4.6% (inactive).
Turning to `COCCNC(=O)CN(C(=O)Cn1nnc2ccccc21)c1ccc(F)c(Cl)c1`, the inhibition was -5.3% (inactive).

For the origin of these results see PubChem BioAssay AID1220 (Sanford-Burnham Center for Chemical Genomics, 2008).
